This is an account of results in PubChem BioAssay (NCATS).

Inconclusive results are not listed. Unmarked numbers belong to inactive results. The source made the active and inactive calls. Calls come from the whole dose curve.
% is set by controls: 0 for no effect and ±100 for the full control effect.

A short description of this assay: Primary qHTS for Vero E6 cytotoxicity: counterscreen for inhibitors of SARS-S pseudo-typed particle cell entry (AID 1479150). The following applies: cell viability; series mostly up to 57.1 µM; activity change, negative = cytotoxicity: at the top concentration. (In general: Quantitative high-throughput screening tests each substance at several concentrations.)
With `CC(C)(C)c1ccc(C(=O)CCCN2CCC(OC(c3ccccc3)c3ccccc3)CC2)cc1`, the “activity change, negative = cytotoxicity” value is 4.13%.
Regarding `CCCC(=O)OC[C@@H](OC(=O)CCC)[C@@H](OC(=O)CCC)[C@H](Cn1c2nc(=O)[nH]c(=O)c-2nc2cc(C)c(C)cc21)OC(=O)CCC`, the molecule was classed as inactive.
In the case of `CCN(CC)CCOC(=O)C1(c2ccccc2)CCCC1`, the “activity change, negative = cytotoxicity” value is -1.22%.
For the molecule `CN1[C@@H]2CC[C@H]1CC(OC(=O)c1c[nH]c3ccccc13)C2` (stereo partly specified), the call was inactive.
For the molecule `NS(=O)(=O)c1cc2c(cc1Cl)CN(C1CCCCC1)C2=O`, the molecule was classed as inactive.
On the same count and under the same terms, then `COC(=O)C1=C(C)NC(C)=C(C(=O)OC)C1c1ccccc1[N+](=O)[O-]`, with “inactive”; and `Cc1ncc(COP(=O)(O)O)c(C=O)c1O`, with “inactive”.
For `c1ccc(CNCCNCc2ccccc2)cc1`, the “activity change, negative = cytotoxicity” value is 3.58%.
Regarding `C=CCOc1cc(Cl)ccc1C(=O)NCCN(CC)CC`, the result was inactive.
`C[C@H](O)C(=O)Nc1c(I)c(C(=O)NC(CO)CO)c(I)c(C(=O)NC(CO)CO)c1I`: the “activity change, negative = cytotoxicity” value is -5.21%.
On to `O=c1[nH]c(=O)c2[nH]c(=O)[nH]c2[nH]1`, for which the outcome was “inactive [at 11.4 µM]”.
The same measure, in the same setting: then `CCN(CC)CCOCCOC(=O)C1(c2ccccc2)CCCC1`, with “inactive”; and `C#C[C@]1(O)CC[C@H]2[C@@H]3CCC4=CC(=O)CCC4=C3C=C[C@@]21CC`, with “inactive”.
Turning to `CN(C)[C@@H](CCOc1cccc2ccccc12)c1ccccc1`, the “activity change, negative = cytotoxicity” value is -9.61%.
Consider `CC(=O)Nc1ccc(S(=O)(=O)Nc2ccc([N+](=O)[O-])cc2)cc1`, for which the “activity change, negative = cytotoxicity” value is -2.55%.
On to `C#C[C@]1(OC(C)=O)CC[C@H]2[C@@H]3CCC4=C[C@@H](OC(C)=O)CC[C@@H]4[C@H]3CC[C@@]21C`, for which the result was inactive.
